According to PubChem BioAssay AID1159580 (chemical genetic matrix, 2015):
The whole screen tested about 5,500 compounds, of which about 2,000 (36%) were called active. Another 18% or so got no clear call; they are omitted. This is one part of the list. Unmarked numbers belong to inactive results. Rule as the data show it: active = normalized growth mostly below about 0.91 (no sharp cut-off); inconclusive = no clear call, values can overlap the other calls; inactive = mostly above about 0.92.

Assay: chemical genetic growth profiling, strain panel (AID 1159580);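 also: tested at 20 µM; growth read once vehicle control cultures reached saturation at 30 °C; 1 = growth at the plate median or of vehicle wells; lower values mean less growth of the strain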
Conditions: growth OD
[1] = S. cerevisiae deletion strains, locus YBR021W, strain FUR4, hits give low values
[2] = S. cerevisiae deletion strains, locus YBR229C, strain ROT2, hits give low values
[3] = S. cerevisiae deletion strains, locus YCL029C, strain bik1, hits give low values
[4] = S. cerevisiae deletion strains, locus YDL035C, strain GPR1, hits give low values
[5] = S. cerevisiae deletion strains, locus YDL074C, strain BRE1, hits give low values
[6] = S. cerevisiae deletion strains, locus YDL101C, strain DUN1, hits give low values
[7] = S. cerevisiae deletion strains, locus YDL185W, strain tfp1, hits give low values
[8] = S. cerevisiae deletion strains, locus YDL192W, strain arf1, hits give low values
[9] = S. cerevisiae deletion strains, locus YDR101C, strain arx1, hits give low values
[10] = S. cerevisiae deletion strains, locus YDR162C, strain NBP2, hits give low values
[11] = S. cerevisiae deletion strains, locus YDR318W, strain mcm21, hits give low values
[12] = S. cerevisiae deletion strains, locus YDR388W, hits give low values
[13] = S. cerevisiae deletion strains, locus YDR502C, strain sam2, hits give low values
[14] = S. cerevisiae deletion strains, locus YER110C, hits give low values
[15] = S. cerevisiae deletion strains, locus YER155C, strain BEM2, hits give low values
[16] = S. cerevisiae deletion strains, locus YER167W, strain BCK2, hits give low values
[17] = S. cerevisiae deletion strains, locus YGL078C, strain dbp3, hits give low values
[18] = S. cerevisiae deletion strains, locus YGL086W, strain mad1, hits give low values
[19] = S. cerevisiae deletion strains, locus YGL248W, strain PDE1, hits give low values
[20] = S. cerevisiae deletion strains, locus YGR135W, strain pre9, hits give low values
[21] = S. cerevisiae deletion strains, locus YGR252W, strain gcn5, hits give low values
[22] = S. cerevisiae deletion strains, locus YHR079C, strain IRE1 (second series), hits give low values
[23] = S. cerevisiae deletion strains, locus YHR094C, strain hxt1, hits give low values
[24] = S. cerevisiae deletion strains, locus YHR129C, strain ARP1, hits give low values
[25] = S. cerevisiae deletion strains, locus YHR200W, strain rpn10, hits give low values
[26] = S. cerevisiae deletion strains, locus YIL066C, strain RNR3, hits give low values
[27] = S. cerevisiae deletion strains, locus YIL073C, strain SPO22, hits give low values
[28] = S. cerevisiae deletion strains, locus YIL125W, strain kgd1, hits give low values
[29] = S. cerevisiae deletion strains, locus YIR030C, strain dcg1, hits give low values
[30] = S. cerevisiae deletion strains, locus YJL095W, strain BCK1, hits give low values
[31] = S. cerevisiae deletion strains, locus YJL134W, strain LCB3, hits give low values
[32] = S. cerevisiae deletion strains, locus YJL168C, strain set2, hits give low values
[33] = S. cerevisiae deletion strains, locus YJL187C, strain SWE1 (second series), hits give low values
[34] = S. cerevisiae deletion strains, locus YKL009W, strain mrt4, hits give low values
[35] = S. cerevisiae deletion strains, locus YKL068W, hits give low values
[36] = S. cerevisiae deletion strains, locus YKL085W, strain MDH1 (second series), hits give low values
[37] = S. cerevisiae deletion strains, locus YKL085W, strain MDH1, hits give low values
[38] = S. cerevisiae deletion strains, locus YKR001C, strain vps1, hits give low values
[39] = S. cerevisiae deletion strains, locus YLR039C, strain RIC1, hits give low values
[40] = S. cerevisiae deletion strains, locus YLR058C, strain SHM2, hits give low values
[41] = S. cerevisiae deletion strains, locus YLR102C, strain apc9, hits give low values
[42] = S. cerevisiae deletion strains, locus YLR262C, strain YPT6, hits give low values
[43] = S. cerevisiae deletion strains, locus YLR268W, strain sec22, hits give low values
[44] = S. cerevisiae deletion strains, locus YLR342W, strain FKS1 (second series), hits give low values
[45] = S. cerevisiae deletion strains, locus YLR371W, strain rom2, hits give low values
[46] = S. cerevisiae deletion strains, locus YLR418C, strain cdc73, hits give low values
[47] = S. cerevisiae deletion strains, locus YML016C, strain PPZ1, hits give low values
[48] = S. cerevisiae deletion strains, locus YML032C, strain rad52, hits give low values
[49] = S. cerevisiae deletion strains, locus YML124C, strain tub3, hits give low values
[50] = S. cerevisiae deletion strains, locus YMR078C, strain ctf18, hits give low values
[51] = S. cerevisiae deletion strains, locus YMR223W, strain ubp8, hits give low values
[52] = S. cerevisiae deletion strains, locus YMR307W, strain GAS1, hits give low values
[53] = S. cerevisiae deletion strains, locus YNL067W, strain RPL9B, hits give low values
[54] = S. cerevisiae deletion strains, locus YNL153C, strain GIM3, hits give low values
[55] = S. cerevisiae deletion strains, locus YNL233W, strain BNI4, hits give low values
[56] = S. cerevisiae deletion strains, locus YNL250W, strain rad50, hits give low values
[57] = S. cerevisiae deletion strains, locus YNL271C, strain bni1, hits give low values
[58] = S. cerevisiae deletion strains, locus YNL298W, strain CLA4, hits give low values
[59] = S. cerevisiae deletion strains, locus YNL307C, strain MCK1, hits give low values
[60] = S. cerevisiae deletion strains, locus YNR052C, strain pop2, hits give low values
[61] = S. cerevisiae deletion strains, locus YOL012C, strain htz1
[62] = S. cerevisiae deletion strains, locus YOL147C, strain pex11, hits give low values
[63] = S. cerevisiae deletion strains, locus YOR061W, strain CKA2, hits give low values
[64] = S. cerevisiae deletion strains, locus YOR069W, strain VPS5, hits give low values
[65] = S. cerevisiae deletion strains, locus YOR136W, strain idh2, hits give low values
[66] = S. cerevisiae deletion strains, locus YOR144C, strain elg1, hits give low values
[67] = S. cerevisiae deletion strains, locus YOR184W, strain ser1, hits give low values
[68] = S. cerevisiae deletion strains, locus YOR316C, strain cot1, hits give low values
[69] = S. cerevisiae deletion strains, locus YPR119W, strain clb2, hits give low values
[70] = S. cerevisiae deletion strains, locus YPR141C, strain kar3, hits give low values
[71] = S. cerevisiae deletion strains, locus YPR163C, strain tif3, hits give low values
[72] = S. cerevisiae deletion strains, locus YPR167C, strain met16, hits give low values
[73] = S. cerevisiae deletion strains, strain wtn01, hits give low values

## COc1cc2c(cc1OC)C1C(=O)c3c(cc4c(c3O)C=CC(C)(C)O4)OC1CO2 (stereo not given)
[1]
  normalized growth: 1
[2]
  normalized growth: 1.02
[3]
  normalized growth: 1.03
[4]
  normalized growth: 1.03
[5]
  normalized growth: 1.13
[6]
  normalized growth: 1.01
S. cerevisiae deletion strains, locus YDL134C, strain PPH21, hits give low values
  normalized growth: 1
[7]
  normalized growth: 1.02
[8]
  normalized growth: 0.996
[9]
  normalized growth: 0.99
[10]
  normalized growth: 1.03
[11]
  normalized growth: 1.02
[12]
  normalized growth: 1.02
[13]
  normalized growth: 1.02
[14]
  normalized growth: 1.02
[15]
  normalized growth: 1.04
[16]
  normalized growth: 1.01
[17]
  normalized growth: 1.01
[18]
  normalized growth: 1.01
[19]
  normalized growth: 1.03
[20]
  normalized growth: 1.06
S. cerevisiae deletion strains, locus YGR229C, strain SMI1, hits give low values
  normalized growth: 1.3 [resistant] (active)
[21]
  normalized growth: 1.08
[22]
  normalized growth: 1.02
[23]
  normalized growth: 1.03
[24]
  normalized growth: 1.02
[25]
  normalized growth: 1.02
[26]
  normalized growth: 1
[27]
  normalized growth: 1.28
[28]
  normalized growth: 1
[29]
  normalized growth: 1.02
[30]
  normalized growth: 1.05
[31]
  normalized growth: 1.01
[32]
  normalized growth: 1.03
[33]
  normalized growth: 1.01
[34]
  normalized growth: 1.04
[35]
  normalized growth: 1.01
[36]
  normalized growth: 1.01
[37]
  normalized growth: 1.01
S. cerevisiae deletion strains, locus YKL190W, strain CNB1, hits give low values
  normalized growth: 1
[38]
  normalized growth: 0.724 (active)
[39]
  normalized growth: 0.992
[40]
  normalized growth: 1.01
[41]
  normalized growth: 1.02
[42]
  normalized growth: 0.991
[43]
  normalized growth: 1.02
[44]
  normalized growth: 0.961
[45]
  normalized growth: 1.03
[46]
  normalized growth: 1.13
[47]
  normalized growth: 0.996
[48]
  normalized growth: 0.998
[49]
  normalized growth: 1.02
[50]
  normalized growth: 1.02
[51]
  normalized growth: 1.01
[52]
  normalized growth: 1.18
[53]
  normalized growth: 1.01
[54]
  normalized growth: 1.04
[55]
  normalized growth: 1.06
[56]
  normalized growth: 1.05
[57]
  normalized growth: 1.01
[58]
  normalized growth: 1
[59]
  normalized growth: 1.03
[60]
  normalized growth: 1.04
[61]
  normalized growth: 0.98
[62]
  normalized growth: 1.01
[63]
  normalized growth: 1
[64]
  normalized growth: 1.01
[65]
  normalized growth: 1.06
[66]
  normalized growth: 1.01
[67]
  normalized growth: 0.99
[68]
  normalized growth: 1.02
[69]
  normalized growth: 1.02
[70]
  normalized growth: 1
[71]
  normalized growth: 1.03
[72]
  normalized growth: 1.01
[73]
  normalized growth: 0.989
S. cerevisiae strains, strain wild type, hits give low values
  normalized growth: 1.02

## COc1cc2c(cc1OC)C1C(=O)c3ccc4c(c3OC1CO2)CCC(C)(C)O4 (stereo not given)
[1]
  normalized growth: 0.985
[2]
  normalized growth: 1
[3]
  normalized growth: 1.04
[4]
  normalized growth: 1.01
[5]
  normalized growth: 0.993
[6]
  normalized growth: 0.997
[7]
  normalized growth: 1.03
[8]
  normalized growth: 1.01
[9]
  normalized growth: 0.997
[10]
  normalized growth: 1.03
[11]
  normalized growth: 1.01
[12]
  normalized growth: 1
[13]
  normalized growth: 1.02
S. cerevisiae deletion strains, locus YEL061C, strain CIN8, hits give low values
  normalized growth: 1
[14]
  normalized growth: 1.02
[15]
  normalized growth: 0.996
[16]
  normalized growth: 0.999
[17]
  normalized growth: 1.03
[18]
  normalized growth: 1.02
[19]
  normalized growth: 0.99
S. cerevisiae deletion strains, locus YGR078C, strain PAC10, hits give low values
  normalized growth: 0.996
[20]
  normalized growth: 1.02
[21]
  normalized growth: 0.957
S. cerevisiae deletion strains, locus YHR030C, strain SLT2, hits give low values
  normalized growth: 1.01
[22]
  normalized growth: 1
[23]
  normalized growth: 1.02
[24]
  normalized growth: 1.01
[25]
  normalized growth: 1
[26]
  normalized growth: 1
[27]
  normalized growth: 1.02
[28]
  normalized growth: 1.02
[29]
  normalized growth: 1
[30]
  normalized growth: 1.01
[31]
  normalized growth: 0.996
[32]
  normalized growth: 1
[33]
  normalized growth: 0.999
S. cerevisiae deletion strains, locus YJR043C, strain POL32, hits give low values
  normalized growth: 1.01
[34]
  normalized growth: 1.03
[35]
  normalized growth: 1
[36]
  normalized growth: 1.01
[37]
  normalized growth: 1.01
[38]
  normalized growth: 0.994
[39]
  normalized growth: 1.01
[40]
  normalized growth: 0.999
[41]
  normalized growth: 1.01
[42]
  normalized growth: 1.04
[43]
  normalized growth: 1.02
S. cerevisiae deletion strains, locus YLR330W, strain CHS5, hits give low values
  normalized growth: 1.01
[44]
  normalized growth: 1
[45]
  normalized growth: 1.01
[46]
  normalized growth: 1
[47]
  normalized growth: 1
[48]
  normalized growth: 1.02
[49]
  normalized growth: 1
[50]
  normalized growth: 0.997
[51]
  normalized growth: 0.999
S. cerevisiae deletion strains, locus YMR263W, strain SAP30, hits give low values
  normalized growth: 0.998
[52]
  normalized growth: 1
[53]
  normalized growth: 0.993
S. cerevisiae deletion strains, locus YNL128W, strain TEP1, hits give low values
  normalized growth: 1.03
[54]
  normalized growth: 1.02
[55]
  normalized growth: 0.982
[56]
  normalized growth: 1.02
[57]
  normalized growth: 1.03
[58]
  normalized growth: 1.01
[59]
  normalized growth: 1
S. cerevisiae deletion strains, locus YNL322C, strain KRE1, hits give low values
  normalized growth: 1
[60]
  normalized growth: 1.02
S. cerevisiae deletion strains, locus YOL006C, strain TOP1, hits give low values
  normalized growth: 0.984
[61]
  normalized growth: 1.01
[62]
  normalized growth: 1
[63]
  normalized growth: 1.01
[64]
  normalized growth: 1
[65]
  normalized growth: 1.02
[66]
  normalized growth: 1.01
[67]
  normalized growth: 1.02
[68]
  normalized growth: 1.01
S. cerevisiae deletion strains, locus YPL241C, strain CIN2, hits give low values
  normalized growth: 0.993
[69]
  normalized growth: 1.02
[70]
  normalized growth: 1.01
[71]
  normalized growth: 1.01
[72]
  normalized growth: 1
[73]
  normalized growth: 1.02
